Hit rate of the full screen: of about 52,000 compounds, about 1,700 (3.3%) were called active. The sample as a whole holds a higher share of actives than the screen did. A number with no mark means an inactive call. Cut-off read from the data, not from the text of the source: active = survival mostly below about 52% (no sharp cut-off); inactive = mostly above about 56%.

For this assay, the system named is Wild type. The experiment in a line: growth inhibition of S. aureus wild type versus tarO mutant, primary screen, teichoic acid synthesis inhibitors, RN4220, OD600 (AID 463173). The note with it: S. aureus RN4220 wild type/DeltatarO growth, OD600, 18 h, stronger effect = lower value, screened at 18.75 µg/mL (by protocol).
Consider `CCc1nc(NCCCO)c2nnn(Cc3ccccc3F)c2n1`, for which the survival was 106%.
Then `O=C(Nc1ccc(Cl)cc1)c1ccc2oc(=O)n(Cc3ccccc3)c2c1`, with 63%; and `Cc1cc(C)cc(NS(=O)(=O)c2ccc3c(c2)OCC(C(=O)N2CCCC2)O3)c1` (configuration not stated), with 78%; and `O=C(Nc1ccccc1C(F)(F)F)N1CC=C(c2c[nH]c3ccccc23)CC1`, with 127%.
Then `Cc1nc(-c2ccccc2)sc1CCNS(=O)(=O)c1ccccc1`, with 69%; and `COc1ccc(C)cc1NC(=O)Cn1c(=O)cc(C)c2c(C)nn(C)c21`, with 68%; and `Cc1ccc(C(=O)N2CCN(c3ccccc3)CC2)cc1`, with 112%.
For `CCc1nnc2c(N3CCN(c4cc(Cl)ccc4C)CC3)nc3ccccc3n12`, the survival is -6% (active).
Turning to `COc1ccc(CNC(=O)CSc2n[nH]c(-c3ccc(F)cc3)n2)cc1`, the survival is 120%.
With `CCOC(=O)c1c(NC(=O)c2ccc(S(=O)(=O)N(CC)CC)cc2)sc2c1CCCCC2` the figure was 80%; with `COc1ccc(NC(=O)C2CCN(C(=O)c3sc4nc[nH]c(=O)c4c3C)CC2)cc1Cl`, 85%; with `COCCNC(=O)CCCn1c(SCC(=O)Nc2ccc(F)cc2)nc2c(sc3ccccc32)c1=O`, 103%.
Then `CC(=O)c1c(C)oc2ccc(NS(=O)(=O)c3ccc(C(C)C)cc3)cc12`, with 86%; and `CCOC(=O)CC(NC(=O)CCc1c(C)nc2c(c1C)c(=O)n(C)c(=O)n2C)c1ccc(OCC)c(OC)c1` (configuration not stated), with 82%; and `O=C(CN1C(=O)C(c2ccc(F)cc2)=NC12CCCCCC2)Nc1ccc(F)c(Cl)c1`, with 76%.
With `COc1ccc(NCc2cc3cc4c(cc3n(CC(=O)Nc3cc(C)cc(C)c3)c2=O)OCO4)cc1` the figure was 60%; with `CCN(CC)c1nc(-c2ccc(C(C)(C)C)cc2)nc2ccccc12`, -2% (active).
Consider `CCn1c(C(=O)NCc2ccc(C)cc2)cc2sc(Cl)cc21`, for which the survival was 78%.
As to `C/C(=N\NC(N)N)C1CCCCCCCCCCC1`, the survival was -1% (active).
With `CCN(c1ccc(OC)cc1)S(=O)(=O)c1ccc2[nH]c(=O)ccc2c1` the figure was 72%; with `COc1cc(C)c(Cl)cc1S(=O)(=O)NCCc1c(C)[nH]c2ccccc12`, 73%.
With `CC1CCN(CC2CCN(C(=O)NCc3ccc(F)cc3)CC2)CC1` the figure was 78%; with `COc1ccccc1C(=O)Nc1c(C(=O)N2CCN(c3ccccc3F)CC2)oc2ccccc12`, 101%; with `CCCn1c(N2CCN(CC(=O)Nc3ccc(Cl)cc3)CC2)nc2ccccc21`, 118%.
Turning to `CCCN(CCC)CC(O)Cn1cc(/C=C/C(=O)c2ccc(OCC)cc2)c2ccccc21` (configuration not stated), the survival is 23% (active).
With `CCn1c2ccccc2c2cc(CN3CCN(Cc4ccccc4Cl)CC3)ccc21` the figure was 1% (active); with `O=S(=O)(NCCc1cn2ccsc2n1)c1ccc(Cl)cc1`, 129%.
On to `Cc1ccc2nc(COc3ccccc3NC(=O)c3ccccc3F)cc(=O)n2c1`, for which the survival is 80%.
With `Cc1cccc(NC(=O)c2ccc3c(c2)CCN3S(=O)(=O)c2ccccc2)c1C` the figure was 84%.
`CCN(Cc1ccccc1)c1nc2c(S(=O)(=O)c3ccccc3)nnn2c2ccc(Cl)cc12`: the survival was 88%.
Consider `O=C(NCc1ccco1)c1ccc2c(c1)N(Cc1ccc(Cl)cc1)C(=O)c1ccccc1S2=O` (configuration not stated), for which the survival was 165%.
Then `O=C(O)c1c(-c2ccccc2)oc2ccc(OCc3ccc(Cl)c(Cl)c3)cc12`, with 0% (active).
Then `CNC(=O)C1CCC(Cn2c(=O)c3sccc3n(CC(=O)NCc3ccc(F)cc3)c2=O)CC1` (configuration not stated), with 45%.
Then `COc1cc(CNc2ccc3[nH]c(=O)[nH]c3c2)cc(Br)c1OCc1ccc(F)cc1`, with 117%; and `Cc1ccccc1Cn1c(=O)n(Cc2ccc(Cl)cc2)c(=O)c2cccnc21`, with 82%.
Regarding `COc1ccc2oc(=O)c(-c3csc(-c4ccc(Br)cc4)n3)cc2c1`, the survival is 80%.
Then `CC1CCc2c(sc(NC(=O)c3ccccc3)c2C(=O)Nc2ccccc2)C1` (configuration not stated), with 64%; and `COc1ccc(-c2nc3scc(CCNS(=O)(=O)c4c(C)noc4C)n3n2)cc1OC`, with 123%; and `Cc1ccc(NC(=O)CCc2nnc3n(C)c(=O)c4sccc4n23)cc1C`, with 72%.
As for `COc1ccc(N2CCN(CC(O)COc3ccc(C(C)C)c(C)c3)CC2)cc1` (configuration not stated), the survival is 85%.
Then `COc1ccccc1N1CCN(C(=O)C2CCN(S(=O)(=O)Cc3ccccc3)CC2)CC1`, with 84%; and `CCN(CC)CCNC(=O)Cn1ncc2c([nH]c3ccccc32)c1=O`, with 72%; and `Cc1oc(-c2cccc(Cl)c2)nc1CN1CCCC(C(=O)NCc2ccc(F)cc2)C1` (configuration not stated), with 64%.
Then `CCCCOC(=O)c1cccc(NC(=O)/C=C/c2ccccc2Cl)c1`, with 7% (active).
With `O=C(Nc1cccc(Cl)c1)c1c(NC(=O)C(F)(F)F)sc2c1CCCC2` the figure was -2% (active).
`Cc1cc(C)cc(Nc2cc(C(=O)NCCCN(Cc3ccccc3)C(C)C)c3ccccc3n2)c1`: the survival is -6% (active).
For `Oc1c(C(c2ccccc2)N2CCC3(CC2)OCCO3)sc2nc(-c3ccco3)nn12` (configuration not stated), the survival was 73%.
Then `Cc1cc(C)cc(OC(C)C(=O)Nc2nonc2-c2ccc(Br)cc2)c1` (configuration not stated), with 17% (active); and `CCc1cccc(C)c1NC(=O)c1cc(CN2CCCC2)on1`, with 72%.
With `Cc1c(Cl)cccc1NC(=O)C(CCS(C)(=O)=O)N1Cc2ccccc2C1=O` (configuration not stated) the figure was 74%; with `O=C1N(Cc2ccccc2Cl)c2ccccc2C1(O)c1c[nH]c2ccccc12` (configuration not stated), 84%.
For the molecule `CCN(CC)Cc1cc(C(=O)O)oc1C(C)(C)C`, the survival was 106%.
As to `COc1ccc(NC(=O)c2nnn(CC(=O)Nc3cc(C)cc(C)c3)c2N)c(OC)c1`, the survival is 139%.
Then `CCC(C)NC(=O)CSc1nc2n[nH]c(C)c2c(=N)n1-c1cc(Cl)ccc1C` (configuration not stated), with 72%; and `Cc1ccc(C(=O)Nc2ccccc2)cc1S(=O)(=O)Nc1ccccc1`, with 70%; and `COc1ccc(CC(=O)NCc2ccc3c(c2)CCN3C(=O)c2cccc(C)c2)cc1`, with -6% (active).
With `CCOCCCn1c(SCC(=O)NCCCOC)nc2c(sc3ccccc32)c1=O` the figure was 134%; with `COc1ccc2c(Sc3ccc(Cl)cc3)c(C(=O)N3CCCCC3)[nH]c2c1`, 33%.
On to `Cn1nc(C(=O)NCCc2ccc(Cl)cc2)c2c1-c1ccccc1SC2`, for which the survival was 82%.
With `CCCOc1cccc(C2c3c(-c4ccccc4O)n[nH]c3C(=O)N2Cc2ccco2)c1` (configuration not stated) the figure was 11% (active).
Then `O=C(/C=C/c1ccc(Cl)cc1)Nc1nc(-c2cccs2)ns1`, with 75%.
Take `COC(=O)c1ccc2c(=O)n(CCCCCC(=O)N3CCN(c4ccc(OC)cc4)CC3)c(=O)[nH]c2c1`: the survival was 66%.

Values taken from PubChem BioAssay AID463173 (ICCB-Longwood Screening Facility, Harvard Medical School, 2010).
